Experimental data: PubChem BioAssay (EPA / NIEHS)
Values joined by “and” are separate entries in the source; they are usually repeats but may differ in a detail not shown here. Equal values may be shown once. Records with an inconclusive call do not appear. Active and inactive are the calls of the source. How the source made its calls, unless noted: active means hit-call score of the fitted dose curve at least 0.9, where 1 is the maximum; inconclusive means response in the unintended direction; inactive means score below 0.9.

What was measured:
[1] = target: Bile acid receptor (Homo sapiens) (UniProt Q96RI1); test: ATG_FXR_TRANS: Attagene TRANS-FACTORIAL HepG2 Assay for Farnesoid X Receptor (FXR) (AID 2282979); conditions: HepG2 Attagene TRANS FXR-GAL4 reporter transcription;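 further: hits raise reporter mRNA above DMSO so AC50 marks FXR activation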
Chain of Bile acid receptor (Homo sapiens) (Q96RI1 whole entry, looked up, the tested form may be a part): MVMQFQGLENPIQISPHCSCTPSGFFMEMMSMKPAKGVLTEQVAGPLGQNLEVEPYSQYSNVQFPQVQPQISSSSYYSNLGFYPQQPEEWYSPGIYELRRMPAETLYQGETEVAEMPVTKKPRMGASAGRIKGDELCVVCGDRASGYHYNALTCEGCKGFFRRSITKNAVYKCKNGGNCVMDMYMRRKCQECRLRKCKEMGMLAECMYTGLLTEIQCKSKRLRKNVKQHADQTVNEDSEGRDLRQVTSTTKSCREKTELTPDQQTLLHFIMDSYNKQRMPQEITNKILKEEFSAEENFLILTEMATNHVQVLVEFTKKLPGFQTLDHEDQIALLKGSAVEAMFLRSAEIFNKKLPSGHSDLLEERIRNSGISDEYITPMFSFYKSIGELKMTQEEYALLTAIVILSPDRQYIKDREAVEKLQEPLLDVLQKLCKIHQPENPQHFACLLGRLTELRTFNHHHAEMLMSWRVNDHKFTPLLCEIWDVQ
How it was run: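 Transient transfection of HepG2 with multiplexed GAL4-UAS reporter units; exogenous FXR-GAL4 chimera. Dose 24 h → TriZol RNA → oligo(dT) RT → PCR, 6-FAM primer extension, HpaI cut → CE. Gain vs DMSO.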

[2] = target: Oxysterols receptor LXR-alpha (Homo sapiens) (UniProt Q13133); test: ATG_LXRa_TRANS: Attagene TRANS-FACTORIAL HepG2 Assay for human Liver X Receptor alpha (LXRa) (AID 2282980); conditions: HepG2 Attagene TRANS reporter, LXRa transactivation
Chain of Oxysterols receptor LXR-alpha (Homo sapiens) (Q13133 whole entry, looked up, the tested form may be a part): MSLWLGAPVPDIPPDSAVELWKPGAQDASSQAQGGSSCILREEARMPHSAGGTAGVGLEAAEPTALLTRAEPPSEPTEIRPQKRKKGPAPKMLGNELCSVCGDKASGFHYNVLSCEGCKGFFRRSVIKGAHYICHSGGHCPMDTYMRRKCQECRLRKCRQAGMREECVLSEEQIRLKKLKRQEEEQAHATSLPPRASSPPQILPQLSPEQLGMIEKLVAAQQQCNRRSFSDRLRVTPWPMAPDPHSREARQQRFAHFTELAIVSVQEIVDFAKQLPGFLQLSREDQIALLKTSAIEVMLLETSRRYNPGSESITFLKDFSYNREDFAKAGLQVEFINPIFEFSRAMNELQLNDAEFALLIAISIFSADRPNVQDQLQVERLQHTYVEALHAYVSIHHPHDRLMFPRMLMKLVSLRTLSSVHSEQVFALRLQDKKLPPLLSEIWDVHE
How it was run: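 Transfect HepG2 with GAL4-UAS multiplex reporter constructs (TRANS format, chimeric receptor-GAL4); treat 24 h; extract RNA, reverse-transcribe, PCR-amplify, FAM-label, HpaI-digest; resolve fragments by capillary electrophoresis. Upward response vs DMSO.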

[3] = target: Oxysterols receptor LXR-beta (Homo sapiens) (UniProt P55055); test: ATG_LXRb_TRANS: Attagene TRANS-FACTORIAL HepG2 Assay for human Liver X Receptor beta (LXRb) (AID 2282981); conditions: HepG2 Attagene TRANS GAL4-LXRb reporter, mRNA
Chain of Oxysterols receptor LXR-beta (Homo sapiens) (P55055 whole entry, looked up, the tested form may be a part): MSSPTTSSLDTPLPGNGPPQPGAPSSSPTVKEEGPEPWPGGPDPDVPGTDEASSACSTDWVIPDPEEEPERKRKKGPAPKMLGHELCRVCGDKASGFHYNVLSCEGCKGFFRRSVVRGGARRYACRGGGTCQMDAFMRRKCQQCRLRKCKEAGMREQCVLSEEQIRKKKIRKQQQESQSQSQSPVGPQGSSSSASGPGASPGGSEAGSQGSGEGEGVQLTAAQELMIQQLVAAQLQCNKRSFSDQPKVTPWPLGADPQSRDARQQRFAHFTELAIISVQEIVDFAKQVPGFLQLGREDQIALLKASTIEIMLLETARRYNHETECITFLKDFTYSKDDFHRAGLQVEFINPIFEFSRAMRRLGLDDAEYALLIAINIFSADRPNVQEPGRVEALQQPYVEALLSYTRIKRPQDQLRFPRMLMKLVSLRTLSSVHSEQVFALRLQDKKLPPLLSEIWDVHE
How it was run: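 Cells: HepG2, transiently transfected with GAL4-UAS reporter units plus LXRb-Gal4 fusion. Treatment: 24 h. Detection: reporter mRNA by RT-PCR, 6-FAM labelling, HpaI digestion, capillary electrophoresis.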

[4] = target: Hepatocyte nuclear factor 4-alpha (Homo sapiens) (UniProt P41235); test: ATG_HNF4a_TRANS: Attagene TRANS-FACTORIAL HepG2 Assay for human Hepatocyte Nuclear Factor 4 alpha (HNF4a) (AID 2282982); conditions: HepG2 HNF4a transactivation reporter, mRNA readout
Chain of Hepatocyte nuclear factor 4-alpha (Homo sapiens) (P41235 whole entry, looked up): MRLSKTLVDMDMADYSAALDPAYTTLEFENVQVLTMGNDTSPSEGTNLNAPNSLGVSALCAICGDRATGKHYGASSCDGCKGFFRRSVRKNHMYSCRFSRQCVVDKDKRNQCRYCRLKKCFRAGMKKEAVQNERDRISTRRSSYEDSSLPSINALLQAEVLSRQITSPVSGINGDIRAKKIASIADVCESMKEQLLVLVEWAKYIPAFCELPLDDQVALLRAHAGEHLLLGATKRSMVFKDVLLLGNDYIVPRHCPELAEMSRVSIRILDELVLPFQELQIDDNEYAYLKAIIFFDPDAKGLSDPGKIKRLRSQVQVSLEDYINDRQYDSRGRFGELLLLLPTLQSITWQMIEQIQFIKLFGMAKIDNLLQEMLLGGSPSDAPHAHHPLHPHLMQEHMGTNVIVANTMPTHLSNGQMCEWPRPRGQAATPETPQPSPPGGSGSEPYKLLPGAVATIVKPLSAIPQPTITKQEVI
How it was run: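 Transfected HepG2 reporter cells are dosed for 24 h; reporter RNA is reverse-transcribed, amplified, fluorescently labelled and HpaI-digested before CE sizing. Positive-direction fit against DMSO.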

[5] = ATG_M_06_TRANS: Attagene TRANS-FACTORIAL HepG2 Assay for M06 Transcription Factor (Internal Marker) (AID 2282983); conditions: HepG2 Attagene TRANS M06 internal marker reporter
How it was run: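 Transfect HepG2 with MRTUs → dose compounds 24 h → isolate RNA, oligo(dT) RT → PCR with reporter primers → 6-FAM primer extension → HpaI digest → CE fragment analysis. Positive direction vs DMSO.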

[6] = ATG_M_32_TRANS: Attagene TRANS-FACTORIAL HepG2 Assay for M32 Transcription Factor (Internal Marker) (AID 2282984); conditions: HepG2 Attagene TRANS M32 internal marker reporter;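 further: transcript level of a background control reporter unit measured by RT-PCR and capillary electrophoresis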
How it was run: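 Using transiently transfected HepG2 cells exposed to test chemicals for 24 h, reporter transcripts are converted to labelled cDNA fragments and quantified by capillary electrophoresis. DMSO defines the activity baseline.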

[7] = target: Transcriptional activator Myb (Homo sapiens) (UniProt P10242); test: ATG_Myb_CIS: Attagene CIS-FACTORIAL HepG2 Assay for human Myeloblastosis (Myb) Proto-Oncogene Transcription Factor (AID 2282986; active means hit-call score of the fitted dose curve at least 0.9, where 1 is the maximum; inactive means score below 0.9); conditions: HepG2 Attagene CIS-FACTORIAL Myb reporter transcription; actives raise or lower the signal
Chain of Transcriptional activator Myb (Homo sapiens) (P10242 whole entry, looked up): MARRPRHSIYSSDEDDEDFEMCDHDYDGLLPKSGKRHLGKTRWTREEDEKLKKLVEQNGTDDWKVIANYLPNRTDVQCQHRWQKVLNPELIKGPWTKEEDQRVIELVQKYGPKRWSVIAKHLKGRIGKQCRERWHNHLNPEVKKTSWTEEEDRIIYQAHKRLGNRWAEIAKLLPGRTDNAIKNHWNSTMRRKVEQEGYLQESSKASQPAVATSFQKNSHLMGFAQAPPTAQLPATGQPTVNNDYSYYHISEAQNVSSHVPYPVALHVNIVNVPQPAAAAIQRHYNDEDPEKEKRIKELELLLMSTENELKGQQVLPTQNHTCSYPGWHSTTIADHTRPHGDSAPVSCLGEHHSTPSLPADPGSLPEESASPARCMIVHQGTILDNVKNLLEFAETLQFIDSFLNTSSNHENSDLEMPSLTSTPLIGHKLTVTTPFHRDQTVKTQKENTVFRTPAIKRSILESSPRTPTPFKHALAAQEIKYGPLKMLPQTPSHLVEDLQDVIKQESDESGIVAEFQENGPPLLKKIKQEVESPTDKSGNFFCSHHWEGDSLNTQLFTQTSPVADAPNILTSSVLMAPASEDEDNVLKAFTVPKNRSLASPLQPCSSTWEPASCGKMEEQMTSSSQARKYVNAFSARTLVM
How it was run: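 Transiently transfected HepG2 cells, treated 24 h. Reporter mRNA quantified by RT-PCR/capillary electrophoresis; bidirectional fit relative to DMSO.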

[8] = target: Nuclear respiratory factor 1 (Homo sapiens) (UniProt Q16656); test: ATG_NRF1_CIS: Attagene CIS-FACTORIAL HepG2 Assay for human Nuclear Respiratory Factor 1 (NRF1) Orphan Gene (AID 2282987; active means hit-call score of the fitted dose curve at least 0.9, where 1 is the maximum; inactive means score below 0.9); conditions: HepG2 NRF1 cis-element reporter, Attagene multiplex; actives raise or lower the signal
Chain of Nuclear respiratory factor 1 (Homo sapiens) (Q16656 whole entry, looked up, the tested form may be a part): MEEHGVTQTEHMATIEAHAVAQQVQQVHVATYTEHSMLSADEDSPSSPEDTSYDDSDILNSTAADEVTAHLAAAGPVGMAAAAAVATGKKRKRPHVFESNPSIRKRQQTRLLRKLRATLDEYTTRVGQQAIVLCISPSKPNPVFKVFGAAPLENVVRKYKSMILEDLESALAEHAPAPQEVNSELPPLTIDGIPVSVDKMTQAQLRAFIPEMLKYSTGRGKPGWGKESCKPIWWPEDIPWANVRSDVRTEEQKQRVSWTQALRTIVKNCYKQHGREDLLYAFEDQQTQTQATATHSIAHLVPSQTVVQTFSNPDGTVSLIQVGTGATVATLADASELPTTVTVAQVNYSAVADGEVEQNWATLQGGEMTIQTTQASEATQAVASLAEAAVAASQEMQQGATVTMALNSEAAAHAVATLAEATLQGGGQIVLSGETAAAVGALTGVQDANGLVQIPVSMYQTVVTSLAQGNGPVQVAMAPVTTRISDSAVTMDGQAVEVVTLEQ
How it was run: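 Cells (HepG2, transient MRTU transfection) are exposed to compound for 24 h, then RNA isolated and reporter mRNA amplified and fluorescently labelled. Fragments are separated by capillary electrophoresis; signal change is fitted bidirectionally relative to DMSO.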

[9] = target: Nuclear receptor subfamily 4 group A member 2 (Homo sapiens) (UniProt P43354); test: ATG_NURR1_TRANS: Attagene TRANS-FACTORIAL HepG2 Assay for human Nuclear Receptor Related Protein 1 (NURR1) (AID 2282985); conditions: HepG2 Attagene TRANS reporter, mRNA readout
Chain of Nuclear receptor subfamily 4 group A member 2 (Homo sapiens) (P43354 whole entry, looked up): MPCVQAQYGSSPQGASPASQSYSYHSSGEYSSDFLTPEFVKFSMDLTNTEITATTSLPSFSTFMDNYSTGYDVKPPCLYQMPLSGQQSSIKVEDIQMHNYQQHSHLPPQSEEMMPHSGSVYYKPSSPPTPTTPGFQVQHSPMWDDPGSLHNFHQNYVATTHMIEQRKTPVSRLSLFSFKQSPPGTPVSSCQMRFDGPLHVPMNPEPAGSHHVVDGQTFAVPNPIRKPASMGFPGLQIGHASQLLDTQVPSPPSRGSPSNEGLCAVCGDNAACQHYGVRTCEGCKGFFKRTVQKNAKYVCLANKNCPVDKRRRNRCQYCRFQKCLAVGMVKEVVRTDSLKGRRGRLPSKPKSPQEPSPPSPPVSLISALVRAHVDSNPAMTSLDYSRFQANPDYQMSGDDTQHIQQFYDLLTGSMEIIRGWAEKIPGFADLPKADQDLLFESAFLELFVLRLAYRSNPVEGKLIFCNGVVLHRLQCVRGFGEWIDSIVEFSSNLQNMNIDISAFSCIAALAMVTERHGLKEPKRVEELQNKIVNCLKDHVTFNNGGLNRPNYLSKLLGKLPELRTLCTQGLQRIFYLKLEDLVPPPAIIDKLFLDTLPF
How it was run: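 Cells: HepG2, transiently transfected. Exposure: 24 h. Detection: fluorescence of labelled RT-PCR products separated by capillary electrophoresis; upward fit versus DMSO.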

[10] = target: Glucocorticoid receptor (Homo sapiens) (UniProt P04150); test: ATG_GR_TRANS: Attagene TRANS-FACTORIAL HepG2 Assay for human Glucocorticoid Receptor (GR) (AID 2282978); conditions: HepG2 Attagene TRANS GR reporter, mRNA transcription;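 further: activators score as hits since higher reporter transcript over DMSO is fitted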
Chain of Glucocorticoid receptor (Homo sapiens) (P04150 whole entry, looked up, the tested form may be a part): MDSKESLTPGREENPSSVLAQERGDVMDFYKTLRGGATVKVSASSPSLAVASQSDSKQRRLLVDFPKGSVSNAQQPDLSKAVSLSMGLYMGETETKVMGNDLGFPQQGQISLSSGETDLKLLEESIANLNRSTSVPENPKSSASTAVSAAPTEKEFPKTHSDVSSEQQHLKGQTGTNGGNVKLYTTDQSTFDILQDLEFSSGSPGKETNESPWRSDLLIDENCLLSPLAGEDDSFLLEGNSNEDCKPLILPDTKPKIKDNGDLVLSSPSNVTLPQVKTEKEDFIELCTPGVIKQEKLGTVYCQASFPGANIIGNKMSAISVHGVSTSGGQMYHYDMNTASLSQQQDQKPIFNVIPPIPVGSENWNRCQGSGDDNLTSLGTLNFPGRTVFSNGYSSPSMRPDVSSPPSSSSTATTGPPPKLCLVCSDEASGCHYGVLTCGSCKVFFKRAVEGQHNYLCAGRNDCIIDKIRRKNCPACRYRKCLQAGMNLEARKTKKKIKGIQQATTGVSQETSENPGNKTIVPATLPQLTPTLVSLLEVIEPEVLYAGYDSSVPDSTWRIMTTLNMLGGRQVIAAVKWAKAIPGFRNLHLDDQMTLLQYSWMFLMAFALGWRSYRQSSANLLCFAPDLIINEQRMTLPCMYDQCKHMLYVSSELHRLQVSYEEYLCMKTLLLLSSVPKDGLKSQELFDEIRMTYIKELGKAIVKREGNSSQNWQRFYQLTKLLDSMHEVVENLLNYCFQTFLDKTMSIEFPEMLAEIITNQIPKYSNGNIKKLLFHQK
How it was run: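 Reporter transcript levels, detected by fluorescence after RT-PCR and capillary electrophoresis, served as the endpoint. HepG2 cells bearing transfected GAL4-UAS reporters responsive to NR-GAL4 chimeras were incubated with compound 24 h; DMSO defined baseline.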

Structure (SMILES): CC(O)C(=O)O (stereo unspecified)
- outcome [1]: inactive
- outcome [2]: inactive
- outcome [3]: inactive
- outcome [4]: inactive
- outcome [5]: inactive
- outcome [6]: inactive
- outcome [7]: inactive
- outcome [8]: inactive

Structure (SMILES): CC(C)(C)c1ccc(O)c(C(C)(C)C)c1
- outcome [1]: inactive
- AC50 [2]: 5.26 µM (active)
- AC50 [3]: 5.32 µM (active)
- outcome [4]: inactive
- AC50 [9]: 9.6 µM (active)
- outcome [7]: inactive
- outcome [8]: inactive

Structure (SMILES): NC(=O)N1C(=O)C(C(=O)c2cc(Cl)cs2)c2cc(F)c(Cl)cc21 (stereo unspecified)
- outcome [1]: inactive
- outcome [2]: inactive
- outcome [3]: inactive
- outcome [4]: inactive
- outcome [6]: inactive
- outcome [7]: inactive
- outcome [8]: inactive

Structure (SMILES): CCCCC(CC)COC(=O)CCCCC(=O)OCc1ccccc1 (stereo unspecified)
- outcome [3]: inactive
- outcome [7]: inactive
- outcome [8]: inactive

Structure (SMILES): c1ccc2cc3c(ccc4ccccc43)cc2c1
- outcome [1]: inactive
- outcome [4]: inactive
- outcome [5]: inactive
- outcome [6]: inactive
- outcome [9]: inactive
- outcome [7]: inactive
- outcome [8]: inactive

Structure (SMILES): O=[N+]([O-])c1ccc(O)cc1
- outcome [2]: inactive
- outcome [4]: inactive
- outcome [9]: inactive
- outcome [7]: inactive
- outcome [8]: inactive

Structure (SMILES): C[C@@H]1C[C@H]2[C@@H]3CCC4=CC(=O)C=C[C@]4(C)[C@@]3(F)[C@@H](O)C[C@]2(C)[C@@]1(O)C(=O)COP(=O)(O)O
- outcome [2]: inactive
- outcome [3]: inactive
- outcome [6]: inactive
- outcome [9]: inactive
- outcome [7]: inactive
- outcome [8]: inactive

Structure (SMILES): CC(C)CCCCCCOC(=O)CCCCC(=O)OCCCCCCC(C)C
- outcome [2]: inactive
- outcome [7]: inactive
- outcome [8]: inactive

Structure (SMILES): O=C(OCCOCCOC(=O)c1ccccc1)c1ccccc1
- outcome [1]: inactive
- outcome [2]: inactive
- outcome [3]: inactive
- outcome [4]: inactive
- outcome [7]: inactive
- outcome [8]: inactive

Structure (SMILES): O=C(/C=C/c1ccc(O)cc1)CC(=O)/C=C/c1ccc(O)cc1
- outcome [1]: inactive
- outcome [2]: inactive
- outcome [4]: inactive
- outcome [5]: inactive
- outcome [9]: inactive
- outcome [7]: inactive
- outcome [8]: inactive

Structure (SMILES): COCC(C)OCC(C)O (stereo unspecified)
- outcome [1]: inactive
- outcome [4]: inactive
- outcome [7]: inactive
- outcome [8]: inactive

Structure (SMILES): CCCCCCCC(=O)O
- outcome [10]: inactive
- outcome [3]: inactive
- outcome [4]: inactive
- outcome [5]: inactive
- outcome [9]: inactive
- outcome [7]: inactive
- outcome [8]: inactive

Structure (SMILES): CCCCCCCCOC(=O)CCCCCCCCC(=O)OCCCCCCCC
- outcome [1]: inactive
- outcome [9]: inactive
- outcome [7]: inactive
- outcome [8]: inactive

Structure (SMILES): CCCCOCCO
- outcome [7]: inactive
- outcome [8]: inactive

Structure (SMILES): CC(=O)CC(C)(C)O
- outcome [10]: inactive
- outcome [2]: inactive
- outcome [3]: inactive
- outcome [6]: inactive
- outcome [9]: inactive
- outcome [7]: inactive
- outcome [8]: inactive

Structure (SMILES): CCCCCCCCC(=O)O
- outcome [3]: inactive
- outcome [4]: inactive
- outcome [6]: inactive
- outcome [9]: inactive
- outcome [7]: inactive
- outcome [8]: inactive

Structure (SMILES): CN1CCN(c2ccccc2/C=C2\SCCN(c3ccc(Cl)c(Cl)c3)C2=O)CC1
- outcome [5]: inactive
- outcome [9]: inactive
- outcome [7]: inactive
- outcome [8]: inactive

Structure (SMILES): COc1ccc([N+](=O)[O-])cc1N
- outcome [10]: inactive
- outcome [4]: inactive
- outcome [7]: inactive
- outcome [8]: inactive

Structure (SMILES): CCCCCCCCCCCCCC[N+](C)(C)C
- outcome [1]: inactive
- AC50 [4]: 43.7 µM (active) and 40.9 µM (active)
- outcome [5]: inactive
- outcome [6]: inactive
- AC50 [9]: 26.9 µM (active)
- outcome [7]: inactive
- outcome [8]: inactive
